# PubChem BioAssay (EPA / NIEHS)
# Activity calls are given as the source filed them. How the source made its calls: active means hit-call score of the fitted dose curve at least 0.9, where 1 is the maximum; inactive means score below 0.9.
# Assays:
# Decorin, DCN (gene 1634) = assay: BSK_MyoF_Decorin: BioMAP Diversity Plus: MyoF Assay for Decorin Biomarker Activity (AID 2284265); details: primary human lung fibroblasts
# Outline: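 Human lung fibroblasts in the MyoF system were exposed to compound for 24 h, after which decorin was quantified by ELISA. Activity was fitted in the positive direction relative to DMSO negative control.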
# KRT18 (gene 3875) = assay: BSK_BF4T_Keratin818: BioMAP Diversity Plus: BF4T Assay for Keratin 818 Biomarker Activity (AID 2284266); details: primary human bronchial epithelial cells with fibroblasts
# Outline: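 Co-culture of human bronchial epithelial cells and dermal fibroblasts, chemical exposure 24 h. Keratin 8/18 measured by ELISA; positive-direction fit vs DMSO. SRB total protein run in parallel cultures for cytotoxicity.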
# [1] = BSK_MyoF_SRB: Viability Assessment in the BioMAP Diversity Plus: MyoF Assay (AID 2284267); details: primary human lung fibroblasts;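 further: total protein by SRB absorbance in parallel cultures as cytotoxicity measure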
# Outline: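 Human lung fibroblasts dosed with chemical and assessed 24 h later for overt cytotoxicity in parallel cultures. Total protein quantified by sulforhodamine B staining (0.1% SRB after 10% TCA fixation), read at 560 nm, analysed in positive direction versus DMSO baseline.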
# [2] = read-out: Matrix Metallopeptidase 1 (MMP1), MMP1 (gene 4312); assay: BSK_MyoF_MMP1: BioMAP Diversity Plus: MyoF Assay for Matrix Metallopeptidase 1 (MMP1) Biomarker Activity (AID 2284268); details: primary human lung fibroblasts
# Outline: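 ELISA readout of MMP1 in primary human lung fibroblast cultures, 24 h post-dosing. Gain of signal versus DMSO vehicle control defines activity. Parallel SRB staining (0.1% after 10% TCA fixation, 560 nm) flags overt cytotoxicity.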
# [3] = read-out: Matrix Metallopeptidase 1 (MMP1), MMP1 (gene 4312); assay: BSK_BF4T_MMP1: BioMAP Diversity Plus: BF4T Assay for Matrix Metallopeptidase 1 (MMP1) Biomarker Activity (AID 2284270); details: primary human bronchial epithelial cells with fibroblasts
# Outline: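 Co-culture of human bronchial epithelial cells and dermal fibroblasts; MMP-1 levels measured by ELISA 24 hours after chemical dosing, relative to DMSO. Cytotoxicity checked in parallel cultures by SRB total-protein staining.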
# [4] = read-out: Matrix Metallopeptidase 3 (MMP3), MMP3 (gene 4314); assay: BSK_BF4T_MMP3: BioMAP Diversity Plus: BF4T Assay for Matrix Metallopeptidase 3 (MMP3) Biomarker Activity (AID 2284271); details: primary human bronchial epithelial cells with fibroblasts
# Outline: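 Co-culture of human bronchial epithelial cells and dermal fibroblasts dosed 24 h; MMP-3 measured by ELISA, positive-direction fit versus DMSO. Cytotoxicity tracked by SRB total-protein staining (560 nm) in parallel cultures.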
# [5] = read-out: Plasminogen Activator Inhibitor-1 (PAI1), SERPINE1 (gene 5054); assay: BSK_BF4T_PAI1: BioMAP Diversity Plus: BF4T Assay for Plasminogen Activator Inhibitor-1 (PAI1) Biomarker Activity (AID 2284273); details: primary human bronchial epithelial cells with fibroblasts
# Outline: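 Co-culture of human bronchial epithelial cells and dermal fibroblasts exposed to compound for 24 h. PAI-1 measured by ELISA; activity fitted in positive direction versus DMSO. Parallel SRB staining assessed overt cytotoxicity.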
# [6] = BSK_BF4T_SRB: Viability Assessment in the BioMAP Diversity Plus: BF4T Assay (AID 2284274); details: primary human bronchial epithelial cells with fibroblasts
# Outline: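 Co-culture of human bronchial epithelial cells and dermal fibroblasts (BioMAP BF4T) exposed 24 h. Total protein by sulforhodamine B staining (0.1% SRB after 10% TCA fixation, 560 nm) in parallel cultures; fitted vs DMSO.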
# [7] = read-out: Tissue plasminogen activator (tPA), PLAT (gene 5327); assay: BSK_BF4T_tPA: BioMAP Diversity Plus: BF4T Assay for Tissue plasminogen activator (tPA) Biomarker Activity (AID 2284272); details: primary human bronchial epithelial cells with fibroblasts
# Outline: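 tPA level quantified by ELISA at 24 h post-treatment in bronchial epithelial/dermal fibroblast co-cultures, gain of signal scored against DMSO baseline. Parallel cultures stained with 0.1% SRB (560 nm) to flag overt cytotoxicity.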
# [8] = read-out: TIMP metallopeptidase inhibitor 1 (TIMP1), TIMP1 (gene 7076); assay: BSK_MyoF_TIMP1: BioMAP Diversity Plus: MyoF Assay for TIMP metallopeptidase inhibitor 1 (TIMP1) Biomarker Activity (AID 2284269); details: primary human lung fibroblasts
# Outline: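 ELISA quantified TIMP-1 levels after 24 h dosing of primary human lung fibroblasts, with DMSO as baseline. Parallel SRB total protein staining (0.1% SRB after TCA fixation, 560 nm) flagged overt cytotoxicity.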
smiles,measurement,setting,value
COC(=O)CCC(F)(F)C(F)(F)C(F)(F)C(F)(F)F,outcome,"Decorin, DCN (gene 1634)",inactive
same,outcome,KRT18 (gene 3875),inactive
same,outcome,[1],inactive
same,outcome,[2],inactive
same,outcome,[3],inactive
same,outcome,[4],inactive
same,outcome,[5],inactive
same,outcome,[6],inactive
CC(CCl)OP(=O)(OC(C)CCl)OC(C)CCl (stereo not drawn),outcome,"Decorin, DCN (gene 1634)",inactive
same,outcome,[1],inactive
same,outcome,[2],inactive
FC(F)(F)C(F)(F)C(F)(F)C(F)(F)C(F)(F)C(F)(F)CCS,outcome,"Decorin, DCN (gene 1634)",inactive
same,outcome,KRT18 (gene 3875),inactive
same,outcome,[1],inactive
same,outcome,[2],inactive
same,outcome,[3],inactive
same,outcome,[4],inactive
same,outcome,[7],inactive
same,outcome,[5],inactive
same,outcome,[6],inactive
FC(F)(F)C(F)(F)C(F)(F)C(F)(F)C(F)(F)C(F)(F)CC1CO1 (stereo not drawn),outcome,"Decorin, DCN (gene 1634)",inactive
same,outcome,KRT18 (gene 3875),inactive
same,outcome,[1],inactive
same,outcome,[2],inactive
same,outcome,[3],inactive
same,outcome,[4],inactive
same,outcome,[5],inactive
same,outcome,[6],inactive
CCc1c(Br)c(Br)c(Br)c(Br)c1Br,outcome,"Decorin, DCN (gene 1634)",inactive
same,outcome,[1],inactive
same,AC50,[2],13.2 µM (active)
C#C[C@]1(O)CC[C@H]2[C@@H]3CCc4cc(OC)ccc4[C@H]3CC[C@@]21C,outcome,"Decorin, DCN (gene 1634)",inactive
same,outcome,[1],inactive
same,AC50,[2],20 µM (active)
same,outcome,[8],inactive
CCCCCCCCCCCCCCCC[N+](C)(C)Cc1ccccc1,AC50,"Decorin, DCN (gene 1634)",9.35 µM (active)
same,AC50,[1],5.13 µM (active)
same,AC50,[2],2.7 µM (active)
same,AC50,[8],8.14 µM (active)
O=C(CC(=O)C(F)(F)C(F)(F)F)C(F)(F)F,outcome,"Decorin, DCN (gene 1634)",inactive
same,outcome,KRT18 (gene 3875),inactive
same,outcome,[1],inactive
same,outcome,[2],inactive
same,outcome,[3],inactive
same,outcome,[4],inactive
same,outcome,[5],inactive
same,outcome,[6],inactive
CCc1ccc(C(c2ccc(CC)cc2)C(Cl)Cl)cc1,outcome,"Decorin, DCN (gene 1634)",inactive
same,AC50,[1],25.7 µM (active)
same,AC50,[2],8.65 µM (active)
Nc1ccc([N+](=O)[O-])cc1O,outcome,"Decorin, DCN (gene 1634)",inactive
same,outcome,[1],inactive
same,outcome,[2],inactive
FC(F)(F)C(F)(F)C(F)(F)C(F)(F)C(F)(F)C(F)(F)C(F)(F)Br,outcome,"Decorin, DCN (gene 1634)",inactive
same,outcome,KRT18 (gene 3875),inactive
same,outcome,[1],inactive
same,outcome,[2],inactive
same,outcome,[3],inactive
same,outcome,[4],inactive
same,outcome,[5],inactive
same,outcome,[6],inactive
C=CC(F)(F)C(F)(F)C(F)(F)C(F)(F)C(F)(F)C(F)(F)C(F)(F)C(F)(F)F,outcome,"Decorin, DCN (gene 1634)",inactive
same,outcome,KRT18 (gene 3875),inactive
same,outcome,[1],inactive
same,outcome,[2],inactive
same,outcome,[3],inactive
same,outcome,[4],inactive
same,outcome,[5],inactive
same,outcome,[6],inactive
O=C(O)C(F)(OC(F)(F)C(F)(OC(F)(F)C(F)(F)C(F)(F)F)C(F)(F)F)C(F)(F)F (stereo not drawn),outcome,"Decorin, DCN (gene 1634)",inactive
same,outcome,KRT18 (gene 3875),inactive
same,outcome,[1],inactive
same,outcome,[2],inactive
same,outcome,[3],inactive
same,outcome,[4],inactive
same,outcome,[5],inactive
same,outcome,[6],inactive
CCCCOCCOCCOC(=O)CCCCC(=O)OCCOCCOCCCC,outcome,"Decorin, DCN (gene 1634)",inactive
same,outcome,[1],inactive
same,outcome,[2],inactive
same,outcome,[8],inactive
C=CC/C=C/C/C=C/C/C=C/C,outcome,"Decorin, DCN (gene 1634)",inactive
same,outcome,[1],inactive
same,outcome,[2],inactive
same,outcome,[8],inactive
O=C(O)C(F)(F)C(F)(F)C(F)(F)C(F)(F)C(F)(F)C(F)(F)C(F)(F)C(F)(F)C(F)(F)C(F)(F)C(F)(F)C(F)(F)F,outcome,"Decorin, DCN (gene 1634)",inactive
same,outcome,KRT18 (gene 3875),inactive
same,outcome,[1],inactive
same,outcome,[2],inactive
same,outcome,[3],inactive
same,outcome,[4],inactive
same,outcome,[5],inactive
same,outcome,[6],inactive
CS(C)(=O)=O,outcome,"Decorin, DCN (gene 1634)",inactive
same,outcome,[1],inactive
same,outcome,[2],inactive
OCC(F)(F)C(F)(F)C(F)(F)C(F)(F)C(F)(F)C(F)F,outcome,"Decorin, DCN (gene 1634)",inactive
same,outcome,KRT18 (gene 3875),inactive
same,outcome,[1],inactive
same,outcome,[2],inactive
same,outcome,[3],inactive
same,outcome,[4],inactive
same,outcome,[7],inactive
same,outcome,[5],inactive
same,outcome,[6],inactive
O=P(O)(O)OCCC(F)(F)C(F)(F)C(F)(F)C(F)(F)C(F)(F)C(F)(F)F,outcome,"Decorin, DCN (gene 1634)",inactive
same,outcome,KRT18 (gene 3875),inactive
same,outcome,[1],inactive
same,outcome,[2],inactive
same,outcome,[3],inactive
same,outcome,[4],inactive
same,outcome,[5],inactive
same,outcome,[6],inactive
FC(F)(F)C(F)(F)C(F)(F)N(C(F)(F)C(F)(F)C(F)(F)F)C(F)(F)C(F)(F)C(F)(F)F,outcome,"Decorin, DCN (gene 1634)",inactive
same,outcome,KRT18 (gene 3875),inactive
same,outcome,[1],inactive
same,outcome,[2],inactive
same,outcome,[3],inactive
same,outcome,[4],inactive
same,outcome,[5],inactive
same,outcome,[6],inactive
CCCCCCCOC(=O)c1ccccc1C(=O)OCCCCCCC,outcome,"Decorin, DCN (gene 1634)",inactive
same,outcome,[1],inactive
same,outcome,[2],inactive
CCN(CC)c1ccc2c(C)cc(=O)oc2c1,outcome,"Decorin, DCN (gene 1634)",inactive
same,outcome,[1],inactive
same,outcome,[2],inactive
same,outcome,[8],inactive
